VP16 counter – VP16 counterscreen qHTS for inhibitors of ROR gamma transcriptional activity | Potency, µM (highest dose often 53.6 µM), inactives show top-dose activity, negative = inhibition, most hits filed as inhibitors | AID 2546, 2010 | Drosophila S2 Gal4-VP16 UAS-luciferase, luminescence, 20 h | 3.5% of 310,000 active;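 also: Gal4-VP16 expression switched on by copper sulfate through the metallothionein promoter; potency is read from the fitted curve at half-maximal effect; % is scaled to controls: 0 for no effect and ±100 for the full control effect; nearly all actives have a fitted effect of over 50% in size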
BRCA1 expr up – qHTS Assay to Identify Small Molecule Activators of BRCA1 Expression; MCF7-BRCA1-FFLuc reporter, luminescence, 48 h; response scale: scaled: vehicle 0%, 10 µM genistein 100%; Potency, µM (highest dose often 46.1 µM), for inactives: at the top dose activation, hits mostly activators; 1.1% of 380,000 active; AID 624202, 2012; also: potency is read from the fitted curve at half-maximal effect; nearly all actives have a fitted effect of over 80% in size
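Reporter cells (MCF7, BRCA1 promoter-firefly luciferase) received library compounds across a concentration series for 48 h. End-point luminescence was measured and concentration-effect curves derived after normalization.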
Giardia kill – Small Molecules that selectively kill Giardia lamblia: qHTS | activity change, % at 7.66 µM, hits read low | Giardia lamblia trophozoite viability | 0.15% of 340,000 active; in the data active = activity change below about -80%; inconclusive = between about -30% and that limit;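 also: parasites exposed to compound for two days anaerobically before the ATP read; % is scaled to controls: 0 for no effect and ±100 for the full control effect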
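Killing of trophozoites was scored by loss of ATP luminescence after a 48 hrs anaerobic exposure to compounds at 37 deg C, using 100 cells per well.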
RORg inh – qHTS for inhibitors of ROR gamma transcriptional activity | Nuclear receptor ROR-gamma (Mus musculus), P51450 | AID 2551, 2010 | Drosophila S2 Gal4-RORgamma UAS-luciferase reporter, 20 h | Potency, µM (top dose mostly 53.6 µM), inactives show at the top dose activity change, negative = inhibition, most hits filed as inhibitors | 5.4% of 310,000 active; also: potency is read from the fitted curve at half-maximal effect; % is scaled to controls: 0 for no effect and ±100 for the full control effect; nearly all actives have a fitted effect of over 60% in size
Target sequence (P51450 whole entry, looked up, the tested form may be a part): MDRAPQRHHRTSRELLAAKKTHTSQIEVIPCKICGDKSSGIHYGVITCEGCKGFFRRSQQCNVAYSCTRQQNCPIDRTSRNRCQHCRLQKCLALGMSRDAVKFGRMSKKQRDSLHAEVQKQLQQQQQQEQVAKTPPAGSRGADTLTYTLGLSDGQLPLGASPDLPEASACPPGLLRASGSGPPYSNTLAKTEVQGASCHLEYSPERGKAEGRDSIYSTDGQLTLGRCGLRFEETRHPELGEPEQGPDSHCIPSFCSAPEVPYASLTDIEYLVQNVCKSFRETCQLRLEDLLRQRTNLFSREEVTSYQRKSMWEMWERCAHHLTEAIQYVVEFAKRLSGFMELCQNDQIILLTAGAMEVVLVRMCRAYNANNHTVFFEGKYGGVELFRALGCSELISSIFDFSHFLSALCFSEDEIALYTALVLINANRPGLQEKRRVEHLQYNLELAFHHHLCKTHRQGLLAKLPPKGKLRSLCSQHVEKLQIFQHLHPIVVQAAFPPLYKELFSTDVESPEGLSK
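Stable Schneider cell line, Gal4 DNA-binding domain fused to ROR gamma, UAS-luciferase. Cmpd 1 hr RT → CuSO4 700 uM final → 20 hr RT → luciferase reagent 10 min → luminescence.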
p53 reactivator – qHTS assay for re-activators of p53 using a Luc reporter. H1299 p53-A138V BP100-luciferase reporter, luminescence, 24 h. Potency, µM (doses to about 92.2 µM), for inactives: at the top dose activity change, positive = activation, actives largely listed as activators. 0.063% of 320,000 active; also: potency is read from the fitted curve at half-maximal effect; % of control where 0% means no effect; nearly all actives have a fitted effect of over 45% in size
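p53-null H1299 cells stably carrying temperature-sensitive p53-A138V and a BP100-luciferase reporter were pinned with compounds (4-point, 1:5 series) and held 24 hrs at 37 deg C. Luminescence was read 10 min after detection reagent.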
ELG1 DNA repair – qHTS screen for small molecules that inhibit ELG1-dependent DNA repair in human embryonic kidney (HEK293T) cells expressing luciferase-tagged ELG1. HEK293T ELG1-luciferase reporter, luminescence, 16 h; DNA damage induced by 5-fluorouridine. Potency, µM (highest dose often 46.1 µM), for inactives: at the highest dose activity change, negative = inhibition, usual class: inhibitors. 2.3% of 330,000 active; also: potency is read from the fitted curve at half-maximal effect; % is scaled to controls: 0 for no effect and ±100 for the full control effect; nearly all actives have a fitted effect of over 55% in size
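Quantitative HTS, concentration-response format. 2,000 cells/well co-treated with 5-fluorouridine and compound, 16 hr in 5% CO2 at 37 °C; ONE-Glo luminescence read after 30 min.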
* = called active by the depositor; ? = inconclusive; . = no result given; [ ] = remark or other dose. Shown are actives, neighbours in structure and some others; about 7.6% of the full set was active somewhere. Unless noted, calls follow the shape of the dose curve; as a rule, active = well fitted curve in the direction sought with a large enough effect; inconclusive = small, poorly fitted or top-dose-only effect, or another doubt; inactive = no such curve, though single readings can be large; an effect the other way counts as inactive or inconclusive.

SMILES | VP16 counter | BRCA1 expr up | Giardia kill | RORg inh | p53 reactivator | ELG1 DNA repair
c1ccc2c(c1)Sc1ccccc1N2CCN1CCCC1 | -0.8% | . | . | 20.9% | . | .
COc1cccc2cc(-c3n[nH]c(=S)n3C)oc12 | -19.4%[10 µM] | 1.6% | 22.4 | 3.55µM* | 3.7% | 2.5%
COc1cc(NC(=S)Nc2ccccn2)c(OC)cc1Cl | 7.08µM* | -32.7% | 27.8 | 1.26µM* | 10.7% | 20.9%
Cc1cc2cc(CNC(=S)NC3CCCCC3)ccc2n1C | ? | -9.5% | 24.0 | 14.1µM* | 2.1% | ?
O=C(CS(=O)(=O)c1ccc(F)cc1)Nc1nnc(-c2cccs2)o1 | . | 3.9% | -7.8 | . | 0.7% | ?
Cc1ccc(OCC(=O)c2ccc3c(c2)CCCC3)cc1C | -22.8% | 4.47µM* | -1.3 | -19.0% | ? | ?
CC(C)NC(=S)NC(c1ccccc1)(c1ccccc1)c1ccccc1 | 3.16µM* | -15.4% | 2.5 | ? | 27.1% | ?
COc1cc(NC(=S)NC(=O)c2ccco2)ccc1NC(=O)C(C)C | -16.0% | 24.8% | -4.9 | -25.3% | 12.1% | ?
Fc1ccc(-n2c(=S)[nH]c3cccnc32)cc1 | ? | 0.9% | 1.4 | ? | 0.7% | 6.0%
CC(Nc1nc(-c2ccc(Cl)cc2)cs1)c1nc2cc(Cl)c(N3CCCCC3)cc2n1CCOCCO (configuration not stated) | . | -87.8% | 17.0 | . | . | .
CCCn1c(=O)c(/C(N)=N/O)nn(-c2cccc(C(F)(F)F)c2)c1=O | 0.1% | -17.2% | 7.1 | 0.3% | -1.1% | 16.6%
CCCC(=O)N=C1SC2CS(=O)(=O)CC2N1c1ccc(-c2nc3ccc(C)cc3s2)cc1 (configuration not stated) | -5.5% | 15.8µM* | -4.4 | -17.6% | ? | ?
CCn1c(CNC(=O)Cc2ccc(OC)cc2)n[nH]c1=S | -12.9%[10 µM] | 2.3% | -7.8 | -2.8% | 0.2% | -1.4%
O=C(CN1CCN(C(=O)CCC(=O)N2CCC(c3ccccc3)=N2)CC1)Nc1cccc(F)c1 | . | -5.7% | . | . | . | .
COc1ccc(OCC(=O)Nn2c(-c3ccc(OC)cc3)nc3ccccc3c2=O)cc1 | 10µM* | -22.1% | 2.1 | ? | -6.2% | 3.0%
Cc1cccc(C)c1NC(=O)/C(C#N)=C/c1cccs1 | -3.9% | 15.9% | -11.8 | -6.6% | -0.5% | -12.3%
COc1nc(-c2ccccc2)ccc1-c1noc(-c2cccs2)n1 | . | ? | -15.8 | . | . | .
Cc1cccc(C)c1NC(=O)Cn1c(=O)n(CCC(=O)NCc2ccco2)c(=O)c2sccc21 | -14.0% | 2.8% | 14.6 | 2.7% | 6.7% | 1.6%
Cc1ccc(NC2Sc3ccccc3NC2=O)cc1 (configuration not stated) | ? | -37.0% | -17.4 | 11.2µM* | -4.9% | ?
CCc1ccc(NC(=O)NCC2CCN(Cc3cccc(Cl)c3)CC2)cc1 | 3.9% | -38.9% | -1.6 | -29.4% | 1.5% | -0.3%
COc1cccc(N2CCN(C(=S)Nc3cccc(C)c3)CC2)c1 | -27.7% | -29.3% | -2.6 | 7.08µM* | -6.9% | -1.9%
OCCCc1nc2ccccc2n1Cc1ccccc1 | -1.7% | 0.9% | 1.7 | 16.2% | 2.2% | 0.2%
